Assay results: PubChem BioAssay AID1045 (SRMLSC, 2008)
About 1,400 (93%) of roughly 1,500 compounds were called active. How the calls were made is not given here. So high a share suggests a set chosen from earlier hits. A selection follows. Potency and affinity values are given separately.

assay: viability of HCT116 lacking mutant beta-catenin – cell-based, human colon tumor, dose response (AID 1045); conditions: HCT116 beta-catenin knockout viability, CellTiter-Glo, 60 h; series mostly up to 30 µM; viability: at the top concentration

Row | SMILES | viability
1 | c1ccc(-c2cc3n(c2)CCc2ccccc2-3)cc1 | 80.8% (inactive)
2 | CC(C[N+](C)(C)C)OC(N)=O (stereo not given) | 94.6% (inactive)
3 | CC1CCN(CC(=O)N2c3ccccc3CCc3ccccc32)CC1 | 91.3% (inactive)
4 | O=C(CSc1nnc(-c2ccccc2Cl)o1)Oc1ccc(Br)cc1 | 102% (inactive)
5 | Cc1ccc(C(=O)Nc2ccccc2C(=O)NC(C(=O)O)C(C)C)cc1 (stereo not given) | 92.6% (inactive)
6 | CCOC(=O)Nc1ccc(C)cc1Br | 97.8% (inactive)
7 | Cc1nn(C(=O)N2CCOCC2)c(C)c1C | 93.1% (inactive)
8 | O=S(=O)(NCCc1csc(-c2cccnc2)n1)c1ccc2c(c1)OCCO2 | 97.6% (inactive)
9 | CCOc1ccccc1NC(=O)Cn1cnc2c(nnn2-c2cccc(OC)c2)c1=O | 89.3% (inactive)
10 | COCCn1c(=NC(=O)CSCC(=O)Nc2cc(C)on2)sc2cc(C(=O)OC)ccc21 | 114% (inactive)
11 | CCOc1c(OC)ccc2c3c(c(=O)oc12)CCCC3 | 92.8% (inactive)
12 | CCOc1ccc(C2/C(=C(\O)c3c(C)[nH]c(C(=O)OC)c3C)C(=O)C(=O)N2CCN(C)C)cc1 (stereo not given) | 101% (inactive)
13 | COC(=O)c1cn(NC(=O)c2cc(OC)c(OC)c(OC)c2)c(=O)c2ccccc12 | 80% (inactive)
14 | Cc1[nH]nc2c1C(c1ccsc1C)C(C#N)=C(N)O2 (stereo not given) | 94.6% (inactive)
15 | CC(C)CCCCCCNC(=S)Nc1ccc(S(=O)(=O)N2CCOCC2)cc1 | 83.6% (inactive)
16 | CC(=O)c1c(C)nc(-c2ccc(Cl)cc2Cl)n1O | 94.7% (inactive)
17 | Cc1cc(NC(=O)CSc2nc(-c3cccnc3)ccc2C#N)no1 | 88.9% (inactive)
18 | [N-]=[N+]=NC1C[C@H](n2ccc(=O)[nH]c2=O)O[C@@H]1CO (stereo not given in full) | 97.4% (inactive)
19 | COC(=O)c1cccc(N2C(=O)C(Cl)=C(N3CCOCC3)C2=O)c1 | 84.8% (inactive)
20 | CS(=O)(=O)c1nc(-c2cccs2)cc(C(F)(F)F)n1 | 97.9% (inactive)
21 | N#CC(c1ccc(Cl)nn1)c1ccc(Cl)cc1Cl (stereo not given) | 87% (inactive)
22 | CCCCN(C)C(=O)C1CCC(=O)N(c2cc(OC)c(OC)c(OC)c2)C1c1ccc(OC)cc1 (stereo not given) | 100% (inactive)

Row | SMILES | viability
23 | COCCNC(=O)NC1(C(F)(F)F)Oc2ccc(Cl)cc2O1 (stereo not given) | 90.1% (inactive)
24 | O=C(NCc1ccc(F)cc1)C1C2C=CC3(CN(Cc4cccnc4)C(=O)C13)O2 (stereo not given) | 99.1% (inactive)
25 | COC(=O)c1ccc(/C=C(\C#N)C(=O)NC(C)c2ccccc2)cc1 (stereo not given) | 81.2% (inactive)
26 | COC(=O)c1ccc(Oc2nc(C(N)=O)cc(-c3ccccc3)n2)cc1 | 89.1% (inactive)
27 | CC(C)(C)c1ccc(CNc2ccc([N+](=O)[O-])cn2)cc1 | 87.2% (inactive)
28 | Cc1ccc(CNc2ccc(O)cc2)cc1 | 89.3% (inactive)
29 | O=C(c1nnc(Cc2ccc(Cl)cc2)o1)N1CCc2ccccc2C1 | 87.9% (inactive)
30 | CCN(CCNC(=O)Nc1ccc(Cl)cc1)c1ccccc1 | 99.3% (inactive)
31 | CN1CCN(c2nc(N3CCN(c4ccccc4)CC3)ncc2F)CC1 | 80.7% (inactive)
32 | CNC(=O)C1C(=S)NC(N)=C(C#N)C1c1ccccc1 (stereo not given) | 81.2% (inactive)
33 | CCC(Sc1nc2sc(C(=O)OC)c(C)c2c(=O)n1N)C(=O)N(CC)CC (stereo not given) | 98.7% (inactive)
34 | Cc1cc(NS(=O)(=O)c2ccccc2)cc(Cl)c1O | 94.8% (inactive)
35 | O=C(NNc1nc2cc3c(cc2s1)OCO3)c1cccc(F)c1 | 91% (inactive)
36 | COc1ccc(C(=O)OC2CCN(c3ncc(C(F)(F)F)cc3Cl)CC2)cc1 | 92.8% (inactive)
37 | COc1ccc(CCN2C(=O)CN(Cc3ccccc3)CC2=O)cc1OC | 86.4% (inactive)
38 | O=C(NCCOc1ccccc1)C(c1ccccc1)c1ccccc1 | 101% (inactive)
39 | Cc1cc2ncn(C(=O)N3CCC(C)CC3)c2cc1C | 96.2% (inactive)
40 | COC(C)(C)[C@H](O)COc1c2ccoc2cc2oc(=O)ccc12 | 96.7% (inactive)
41 | CCOC(=O)c1[nH]c2ccc(OC)cc2c1NC(=S)N1CCN(c2ccccc2)CC1 | 93.1% (inactive)
42 | Oc1ccc(C=Nc2ccc3ncccc3c2)c(O)c1 | 82.3% (inactive)
43 | CCN(CC)S(=O)(=O)c1ccc(-c2nnc(SCc3nnc(-c4ccccc4)o3)o2)cc1 | 81.1% (inactive)
44 | O=C(Nc1cccc(C(F)(F)F)c1)C12CC3CC(CC(C3)C1)C2 | 91.7% (inactive)

Row | SMILES | viability
45 | CN(C)c1nn(C(=O)Nc2cccc(C(F)(F)F)c2)cc1-c1ccccc1 | 82.9% (inactive)
46 | CCCCCn1c(Sc2ccccc2)nc2c1c(=O)[nH]c(=O)n2C | 83.4% (inactive)
47 | CC(C(=O)NC(=O)NCc1ccccc1)N1C(=O)c2ccccc2C1=O (stereo not given) | 107% (inactive)
48 | Cc1cc(NC(=O)Cn2c(=O)n(Cc3ccccc3)c(=O)c3ccccc32)no1 | 83.5% (inactive)
49 | Cc1cc(Cl)ccc1N=c1ssnc1Cl | 91.1% (inactive)
50 | CCN(CC)C(=O)CCCOc1ccc(Cl)cc1Cl | 83% (inactive)
51 | O=C(Nc1cccc2ccccc12)N1CCN(Cc2ccc3c(c2)OCO3)CC1 | 96.3% (inactive)
52 | COc1ccc(C(C)=O)cc1CSc1nc2ccccc2o1 | 96.2% (inactive)
53 | CCOC(=O)C1=C(C)NC(=S)N(C(C)=O)C1c1ccc(Cl)cc1 (stereo not given) | 82.2% (inactive)
54 | Cc1cc(C)c2c(=O)n(CC(=O)N3CCC(Cc4ccccc4)CC3)sc2n1 | 80.1% (inactive)
55 | Cc1sc2c(=O)n3c(nc2c1C(=O)NCCCN1CCOCC1)CCCCC3 | 97.5% (inactive)
56 | CCCCNS(=O)(=O)c1ccc2nc(-c3cccnc3)cc(C(=O)NC3CC3)c2c1 | 92.2% (inactive)
57 | O=C(NCc1ccccn1)c1c(O)c2cccc3c2n(c1=O)CC3 | 97.4% (inactive)
58 | CNC(=S)N/N=C(\C)c1ccc(N2CCOCC2)cc1 | 91.4% (inactive)
59 | COc1cccc(OCC(=O)NN=C2c3ccccc3-c3ccccc32)c1 | 97% (inactive)
60 | O=C(CSc1ncnc2c1nnn2-c1ccc(F)cc1)NCC1CCCO1 (stereo not given) | 84% (inactive)
61 | Cc1cc(NC(=O)c2sc(Nc3cccc(C(F)(F)F)c3)nc2N)no1 | 88.3% (inactive)
62 | COc1ccc(Nc2oc(COc3ccc(Cl)cc3)nc2C#N)cc1 | 84.1% (inactive)
63 | CCCn1c(SCC(=O)c2ccc3c(c2)NC(=O)CO3)nc2ccccc21 | 82.9% (inactive)
64 | C=CCNc1nc(Nc2ccc(-c3nc4ccccc4o3)cc2)nc(N2CCOCC2)n1 | 93.2% (inactive)
65 | CCOC(=O)c1c(C2COc3ccccc3O2)csc1NC(=O)c1ccccc1 (stereo not given) | 87.7% (inactive)
66 | O=C(CCNc1cc(Cl)cc(Cl)c1)c1ccco1 | 87.6% (inactive)

Row | SMILES | viability
67 | O=C(NCc1ccc2c(c1)OCO2)c1ccc2c(c1)C(=O)N(CC1CCCO1)C2=O (stereo not given) | 105% (inactive)
68 | COC(=O)COc1ccc(S(=O)(=O)NCc2ccncc2)cc1 | 96.7% (inactive)
69 | C=CCNC(=O)c1ccccc1NC(=O)c1ccccc1C | 101% (inactive)
70 | CCOc1ccc(N(CC(=O)NC2CCCCCC2)S(=O)(=O)c2c(C)noc2C)cc1 | 101% (inactive)
71 | Nc1c(NCCN2CCOCC2)c2ccccc2oc1=O | 85.6% (inactive)
72 | COc1cccc2cc(C(=O)N(C)C)c(=O)oc12 | 92.8% (inactive)
73 | Cc1[nH]nc2c1C(C1CC=CCC1)C(C#N)=C(N)O2 (stereo not given) | 96.1% (inactive)
74 | Cc1cc(C)c2c(=O)n(CC(=O)NCCCN3CCOCC3)sc2n1 | 83.9% (inactive)
75 | N/C(=N\c1nc(C(F)(F)F)cc(=O)[nH]1)Nc1ccc(Cl)cc1 | 90.8% (inactive)
76 | OCCn1c(C(F)(F)F)nc2ccccc21 | 90.5% (inactive)
77 | COC(=O)Nc1nc2c(s1)CCCC2 | 104% (inactive)
78 | O=C(N/N=C/c1ccc(O)c(O)c1O)/C(=C/c1ccc([N+](=O)[O-])cc1)NC(=O)c1ccccc1 | 81.1% (inactive)
79 | COc1ccc(N2CCN(C(c3cc(OC)ccc3OC)c3nnnn3CC3CCCO3)CC2)cc1 (stereo not given) | 89.4% (inactive)
80 | Cc1cccc(CS(=O)(=O)c2nnc([C@H](Cc3ccccc3)NC(=O)OC(C)(C)C)o2)c1 | 92.4% (inactive)
81 | CCCCS/C(N)=N/N=C/c1ccccc1O | 97.4% (inactive)
82 | CC(C)c1cc(=O)oc2c3c4c(cc12)CCCN4CCC3 | 86.2% (inactive)
83 | CN1/C(=C\C(=S)NC(=O)c2ccc([N+](=O)[O-])cc2)C(C)(C)c2ccccc21 | 94.3% (inactive)
84 | O=S(=O)(c1cccc2ccccc12)N1CCSC1 | 96.6% (inactive)
85 | CCCCn1c(=NC(=O)c2ccco2)c(C(=O)OCC)cc2c(=O)n3ccccc3nc21 | 81.3% (inactive)
86 | Cc1cc(Nc2ccccc2)nn1C(=O)c1ccccc1 | 98.3% (inactive)
87 | CCCC(=O)Nc1ccc(C)c(O)c1 | 93.3% (inactive)
88 | COC(=O)c1cc(OC)c(OC)cc1NC(=O)c1ccccc1 | 89% (inactive)

Row | SMILES | viability
89 | OC1(c2cccc(C(F)(F)F)c2)CCN(c2ccc(-c3ccccc3)nn2)CC1 | 93.7% (inactive)
90 | CCN(CC)c1ccc(N=Cc2ccc(N(CC)CC)cc2O)cc1 | 87.8% (inactive)
91 | CCCCNC(=O)Nc1c(C(=O)OC)[nH]c2ccc(C)cc12 | 81.5% (inactive)
92 | CN(C)S(=O)(=O)c1cccc(NC(=O)COC(=O)c2cccc(S(=O)(=O)N3CCc4ccccc4C3)c2)c1 | 91.7% (inactive)
93 | c1ccc2c(c1)CCCC2C1=NCCN1 (stereo not given) | 96.7% (inactive)
94 | O=C(Nc1cccc2ccccc12)c1onc2c1CCCC2 | 87.9% (inactive)
95 | COc1ccc(NC(=O)CCCn2c(=O)c3sccc3n(Cc3ccccc3)c2=O)cc1 | 90.1% (inactive)
96 | OC1C2CN3CCN(C2)CC1(Cc1ccccc1)C3 (stereo not given) | 97.8% (inactive)
97 | O=C(c1ccc2c(=O)n(CC3CCCO3)c(=S)[nH]c2c1)N1CCN(c2ccccc2)CC1 (stereo not given) | 99.5% (inactive)
98 | CCOC(=O)N1CCN(C(=O)c2nn(-c3ccc(C)cc3)c(=O)c3c2c2ccccc2n3C)CC1 | 88.9% (inactive)
99 | C=CCNc1nnc(SC2CC(=O)N(c3ccc(OC)cc3)C2=O)s1 (stereo not given) | 101% (inactive)
100 | Cc1c(Cl)ccc2sc(NC(=O)CN3C(=O)c4ccccc4C3=O)nc12 | 101% (inactive)
101 | COc1ccc(S(=O)(=O)CCC(=O)N(C)c2ccc(OC)cc2OC)cc1 | 87% (inactive)
102 | CCCCN1C[C@H](O)[C@@H](O)[C@H](O)[C@H]1CO | 99.3% (inactive)
103 | O=C(COC(=O)c1c2c(nc3ccccc13)CCCC2)Nc1ccc2c(c1)OCO2 | 83.9% (inactive)
104 | O=C(COC(=O)c1cccnc1Nc1cccc(C(F)(F)F)c1)NCc1ccc2c(c1)OCO2 | 84.7% (inactive)
105 | CCOC(=O)Cn1c2ccccc2c2nc3ccccc3nc21 | 89.9% (inactive)
106 | Cc1ccc(Cn2nc(C)c(NC(=O)CSc3nc4c(c(C(F)(F)F)n3)CCc3ccccc3-4)c2C)cc1 | 90.2% (inactive)
107 | COc1ccc(CCn2c(N)c(C(=O)NCc3ccco3)c3nc4ccccc4nc32)cc1OC | 81.8% (inactive)
108 | COc1ccccc1CN=Cc1[nH]c2ccc(Br)c(Cl)c2c1O | 80.3% (inactive)
109 | COc1ccc(C(=O)OCC(=O)c2cc(OC)ccc2OC)c(OC)c1 | 88.4% (inactive)
110 | O=C1[C@H]2[C@H]3[C@H](O)[C@H](O)C/C(=N\OC[C@@H](O)COCc4ccco4)[C@@H]3CC[C@H]2C(=O)N1c1ccc(F)cc1F | 93.9% (inactive)
